{"source": "PubChem BioAssay (NCI)", "note": "The panel holds about 83,000 compounds, 20% with a hit somewhere; the sample as a whole holds those more often.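 Assay: single dose, 48 h. Readout: percent growth (0 = no net growth; negative = cell death). Active: <10.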 A number with no mark means an inactive call. Active and inactive are the calls of the source.", "data": [{"tested_on": "MDA-MB-468 breast", "assay": "NCI-60 one-dose screen, 48 h (100 = growth as untreated, 0 = no growth, -100 = all killed)", "conditions": "10 µM unless noted", "values": [{"smiles": "OC(COc1ccccc1Cl)COc1ccccc1Cl", "growth": "102%"}, {"smiles": "N#Cc1c(-c2ccccn2)[nH]c(=S)[nH]c1=O", "growth": "110%"}, {"smiles": "O=C1/C=C/[C@@H](O)[C@@H]2C[C@@H](O)C[C@H]2/C=C/CCC[C@H](CCc2ccc3ncccc3c2)O1", "growth": "-5.95% (active)"}, {"smiles": "COC(=O)c1ccccc1Cl", "growth": "109%"}, {"smiles": "COc1ccc2nc(-c3ccc(-n4cncc4-c4ccc(OC)c(N)c4)cc3)sc2c1", "growth": "114%"}, {"smiles": "CC/C(=C(/c1ccc(Cl)cc1)c1ccc(OCCN2CCCCC2)cc1)c1ccc(OC)cc1", "growth": "26.5%"}, {"smiles": "COc1cc(C2=C(c3cn(C)c4ccccc34)COC2=O)cc(OC)c1OC", "growth": "16%"}, {"smiles": "C[N+](C)(C)C(=O)c1ccccc1", "growth": "101%"}, {"smiles": "Cc1cccc(Cc2cnc(NC(=O)CCCOc3ccc(Cl)cc3)s2)c1", "growth": "3.77% (active)"}, {"smiles": "CCOc1ccc2nc(C)cc(Nc3ccc(Br)cc3)c2c1", "growth": "100%"}, {"smiles": "CCCCN1C(=O)CC(SC2CC(=O)N(CCCC)C2=O)C1=O", "note": "(stereo not given)", "growth": "105%"}, {"smiles": "CS(=O)(=O)c1ccc(-c2nc3ccccn3c2C=Nc2ccc(Cl)cc2)cc1", "growth": "98.1%"}, {"smiles": "CC[C@H](Nc1nc(N)nc(C)c1C#N)c1nc2cccc(CN(C)c3ncc(C(=O)NO)cn3)c2c(=O)n1-c1ccccc1", "growth": "-11.3% (active)"}, {"smiles": "COc1ccc(/C=C(/C(=O)N2CCN(c3ccccc3)CC2)c2cc(OC)c(OC)c(OC)c2)cc1O", "growth": "17.6%"}, {"smiles": "Cc1nc2sc(C(=O)Nc3ccc(Br)cc3)c(N)c2cc1C(O)c1ccccc1", "note": "(stereo not given)", "growth": "12.7%"}, {"smiles": "Cc1cc(N/N=C/c2nc(-c3ccc(Br)cc3)oc2C)c2cc(Br)ccc2n1", "growth": "-5.21% (active)"}, {"smiles": "Oc1ccc(C(c2ccc(O)cc2)c2ccc(Cl)cn2)cc1", "growth": "-30.9% (active)"}, {"smiles": "Cc1ccc(S(=O)(=O)c2ccc3[nH]c(=O)[nH]c(=O)c3c2)cc1", "growth": "102%"}, {"smiles": "CCOC(=O)Nc1ccc(-c2nc(-c3cccc(OC)c3)c(-c3ccnc(Br)c3)[nH]2)cc1", "growth": "25.9%"}, {"smiles": "NS(=O)(=O)c1ccc(Nc2nc(N/N=C/c3ccc(C(F)(F)F)cc3)nc(Nc3ccccc3)n2)cc1", "growth": "34.3%"}, {"smiles": "COc1c([C@@H](CC(C)C)OC(C)=O)ccc2c1C(=O)OCc1cc(C)cc(O)c1O2", "growth": "8.08% (active)"}, {"smiles": "CC(C)(C)CC(C)(C)Nc1c(-c2ccc3c(c2)OCO3)nc2cnccn12", "growth": "95.2%"}, {"smiles": "[O-]/[N+](=C\\c1ccc(-n2cc(Cc3ccccc3Cc3cn(-c4ccc(/C=[N+](/[O-])c5ccccc5)cc4)nn3)nn2)cc1)c1ccccc1", "growth": "96.6%"}, {"smiles": "COc1ccc(C2CC(c3cccc(Nc4ccnc5cc(Cl)ccc45)c3)=NN2c2ccc(Cl)cc2)cc1", "note": "(stereo not given)", "growth": "64%"}, {"smiles": "O=C(Nc1cccc(Cl)c1)Nc1nc2ccc(-c3cccc4ccccc34)cc2s1", "growth": "37.6%"}, {"smiles": "CC(C)(C)OC(=O)Nc1ccc(-c2cccc(Oc3ccc4nnc(Cl)n4n3)c2)cc1", "growth": "61.9%"}, {"smiles": "O=S(=O)(NCCCNc1nccc(-c2c(-c3ccc(F)c(O)c3)nc3sccn23)n1)c1ccc(Cl)cc1", "growth": "82.8%"}, {"smiles": "CCc1cc(OC(=O)N2CCN(CCC(C)(COC(C)(C)C)COC(C)(C)C)CC2)ccc1Nc1cc(-c2ccc(-n3cccn3)cc2)[nH]n1", "growth": "82.4%"}, {"smiles": "Cc1ccncc1C(=O)O", "growth": "101%"}, {"smiles": "Cc1ccc(C(=O)CC(=O)C(F)(F)C(F)(F)C(F)(F)F)s1", "growth": "102%"}, {"smiles": "O=C(Cn1c(C(=O)c2ccccc2)nc2ccccc21)c1ccc(F)cc1", "growth": "35.1%"}, {"smiles": "CN1CCN(Cc2ccc(NC(=O)c3cncc(C#Cc4cnc(N)c5ncccc45)c3)cc2Cl)CC1", "growth": "85.4%"}, {"smiles": "Cc1csc(-c2nnc(Nc3ccc(Oc4ncccc4-c4ccnc(N)n4)cc3)c3ccccc23)c1", "growth": "41.6%"}, {"smiles": "CN(C)C(=S)N=Nc1c(O)[nH]c2ccccc12", "growth": "-2.36% (active)"}, {"smiles": "CSC1=NCCCC1", "growth": "102%"}, {"smiles": "COc1cc(-c2nc3nc4sc(C)c(C)c4c(=O)n3[nH]2)cc(OC)c1OC", "growth": "75.5%"}, {"smiles": "O=C1C2=C(Nc3cc(Cl)ccc3N2)OC1c1c[nH]c2ccc(COc3ccccc3)cc12", "note": "(stereo not given)", "growth": "48.2%"}, {"smiles": "COc1cc2c(cc1O)c(=O)n(CCN(C)C)c1c3cc4c(cc3ncc21)OCO4", "growth": "-57.9% (active)"}, {"smiles": "CCOc1cccc(-c2nc(N)nc(Nc3ccccc3SSc3ccccc3Nc3nc(N)nc(-c4cccc(OCC)c4)n3)n2)c1", "growth": "107%"}, {"smiles": "O=C1Nc2ccccc2/C1=N/N=C/c1ccc(OC2OC(CO)C(O)C(O)C2O)cc1", "note": "(stereo not given)", "growth": "112%"}]}]}
